Measured values taken from PubChem BioAssay AID585 (National Center for Advancing Translational Sciences (NCATS), 2007).
In all, about 71,000 compounds went through this assay and about 1,300 (1.8%) were called active. Where a call stands in place of a potency, no number is given. Calls follow the shape of the full dose curve. Only a selection was taken, and actives are over-represented in it overall.

Target: Beta-lactamase (Escherichia coli (strain K12)) (UniProt P00811)
Assay: Promiscuous and Specific Inhibitors of AmpC Beta-Lactamase (assay without detergent)
Details: AmpC nitrocefin hydrolysis, absorbance 480 nm, no detergent; series mostly up to 28.7 µM
Method: NIH Molecular Libraries Screening Centers Network [MLSCN]
NIH Chemical Genomics Center [NCGC]
PI Name: Shoichet, Brian K.
This aggregation profiling approach exploits the sensitivity of aggregate formation to detergent. Inhibition of b-lactamase is measured in the presence and absence of 0.01% Triton X-100. See Pubchem assay "Promiscuous and Specific Inhibitors of AmpC Beta-Lactamase (assay with detergent)" for related screen. Compounds that inhibit only in the absence of detergent are considered likely promiscuous aggregators.
A screen of 1,030 compounds was performed in Brian Shoichet's lab in 96-well format. AmpC activity was measured by following the absorbance at 480 nm. Nitrocefin is a chromogenic substrate: while nitrocefin is yellow (lmax 390 nm), the product of its hydrolysis is red (lmax 486 nm, 17,000 M-1). AmpC beta lactamase was provided by Brian Shoichet and Brian Feng, UCSF.
NCGC Assay Protocol Summary:
20 mM phosphate buffer, pH 7.0
Triton X-100: No Detergent screen: 0.0001%, Detergent screen: 0.01%.
Buffer in columns 3 and 4 as negative control (no enzyme).
5.3 nM AmpC in columns 1, 2, 5-48. Titration of UCSF compound 9 control (from 10 mM, then 1:2) pin-transferred to column 2. Column 1 is neutral (100% activity).
Six uL of reagents were dispensed to 1536-well Greiner black clear bottom plates. Compounds and controls (23 nL) were transferred via Kalypsys PinTool. The plates were incubated for 15 min at room temperature, and then 2 uL of 800 uM solution of nitrocefin was added to start the reaction. The plates were immediately transferred to and read every 20 seconds for 4 min on ViewLux (Perkin-Elmer) High-throughput CCD imager using 480 nm absorbance protocol. During dispense, reagent bottles were kept submerged into 4 deg C water bath.
Keywords: NIH Roadmap, MLSCN, MLI, MLSMR, qHTS, NCGC, AmpC Beta-Lactamase, Aggregation.
Potency is read from the fitted curve at half-maximal effect.

Beta-lactamase (Escherichia coli (strain K12)), sequence (P00811 whole entry, looked up): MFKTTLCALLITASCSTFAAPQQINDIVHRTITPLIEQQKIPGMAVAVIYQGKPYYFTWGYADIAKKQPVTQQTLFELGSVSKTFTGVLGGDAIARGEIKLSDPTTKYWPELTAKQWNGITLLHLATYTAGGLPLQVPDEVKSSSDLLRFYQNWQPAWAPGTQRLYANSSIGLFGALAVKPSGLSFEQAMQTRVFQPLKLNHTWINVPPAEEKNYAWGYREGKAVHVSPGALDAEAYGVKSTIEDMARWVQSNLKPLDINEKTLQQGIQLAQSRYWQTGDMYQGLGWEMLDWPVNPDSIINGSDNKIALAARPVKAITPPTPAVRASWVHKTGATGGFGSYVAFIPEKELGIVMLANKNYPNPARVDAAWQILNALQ

Q: With COc1cc(C2C(C(=O)Nc3ccccc3OC)=C(C)Nc3ncnn32)ccc1O (configuration not stated) as the molecule, how does the Potency read?
A: 3.98 µM [single pt active] (active)

Q: Which Potency does the source give for CCOc1ccc(S(=O)(=O)n2ccnc2)c2ccccc12 here?
A: 3.98 µM [single pt active] (active)

Q: How did the Potency turn out when CCOC(=O)Cc1csc(NC(=O)C(C)(C)C)n1 was run?
A: inactive

Q: Cc1nc2ccc(S(=O)(=O)NC(C(=O)N3CCCCCC3)C(C)C)cc2s1 (configuration not stated) was tested. Which Potency did it give?
A: 3.98 µM [single pt active] (active)

Q: Which Potency does the source give for Cc1ccc(C)c(N2CCN(C(=O)CCCCn3c(=O)[nH]c4ccccc4c3=O)CC2)c1 here?
A: inactive

Q: With CCOc1ccc(N(CC(=O)OC)S(=O)(=O)c2c(C)noc2C)cc1 as the molecule, how does the Potency read?
A: inactive

Q: With CNC(=O)CSc1nnnn1-c1ccc(C)cc1C as the molecule, how does the Potency read?
A: inactive

Q: With Cc1cc2cc(CN(Cc3cccs3)Cc3nnnn3CC3CCCO3)c(=O)[nH]c2cc1C (configuration not stated) as the molecule, how does the Potency read?
A: inactive

Q: For CCOC(=O)c1sc(=S)n(-c2cccc(OC)c2)c1N, which Potency is on record?
A: inactive

Q: With COc1ccccc1N1CCN(c2nc3ccccc3n3nnnc23)CC1 as the molecule, how does the Potency read?
A: inactive

Q: With O=C(Oc1ccc(-c2nc(-c3ccccn3)no2)cc1)c1ccccc1 as the molecule, how does the Potency read?
A: inactive

Q: CC(C)(C)c1cc(C(=O)NCc2cccnc2)ccn1 was tested. Which Potency did it give?
A: inactive

Q: CCOc1ccccc1NC(=O)C1CCN(S(=O)(=O)c2c(C)nn(C)c2C)CC1 was tested. Which Potency did it give?
A: inactive

Q: Which Potency does the source give for O=C(c1ccco1)N1CCN(C(=O)C2CC(c3ccc(Cl)c(Cl)c3)=NO2)CC1 (configuration not stated) here?
A: inactive

Q: CC(=O)c1c(O)c(C)c(O)c(Cc2c(O)c3c(c(C(=O)/C=C\c4ccccc4)c2O)OC(C)(C)C=C3)c1O was tested. Which Potency did it give?
A: 12.6 µM (active)

Q: For COC(=O)[C@H](C)NC(=O)Nc1ccc(OC(F)(F)F)cc1, which Potency is on record?
A: inactive

Q: With CCn1cc(C(=O)NC2CCCCCC2)c(=O)c2cc(S(=O)(=O)N3CCCCC3)ccc21 as the molecule, how does the Potency read?
A: 3.98 µM [single pt active] (active)

Q: How did the Potency turn out when CCOC(=O)N1CCN(C(=O)CSc2ccc(Cl)cc2)CC1 was run?
A: inactive

Q: For O=C(NCc1ccccn1)c1cc2ccccc2oc1=O, which Potency is on record?
A: inactive

Q: Which Potency does the source give for Cn1c(C(=O)N2CCC(C(N)=O)CC2)cc2c(=O)n(C)c3ccccc3c21 here?
A: inactive

Q: With Cn1cccc1C(=O)NC(=O)COC(=O)Cc1coc2ccc3ccccc3c12 as the molecule, how does the Potency read?
A: 12.6 µM (active)

Q: With O=C(CCn1c(=O)[nH]c2ccccc2c1=O)NCCCN1CCN(c2cccc(Cl)c2)CC1 as the molecule, how does the Potency read?
A: inactive

Q: CCOc1ccc(Cn2nnc(C(=O)NCc3ccccc3)c2N)cc1 was tested. Which Potency did it give?
A: 3.16 µM [single pt active] (active)

Q: CCCc1cc(=O)[nH]c(SCc2ccc(C#N)cc2)n1 was tested. Which Potency did it give?
A: inactive

Q: With CCOC(=O)Cc1csc(NC(=O)CSc2nc(C)cc(=O)[nH]2)n1 as the molecule, how does the Potency read?
A: inactive

Q: Which Potency does the source give for CCN1CCCC1CNC(=O)Cn1cnc2ccc(S(=O)(=O)N3CCC(C)CC3)cc2c1=O (configuration not stated) here?
A: inactive

Q: Which Potency does the source give for Cn1c(C(=O)NCCN2CCc3ccccc3C2)cc2c(=O)[nH]c3ccccc3c21 here?
A: inactive

Q: How did the Potency turn out when CC(=O)OC(C(=O)NCCc1ccccc1)c1cccnc1 (configuration not stated) was run?
A: inactive

Q: With CC(=O)Nc1ccn(Cc2c(F)cccc2Cl)n1 as the molecule, how does the Potency read?
A: inactive

Q: CCOC(=O)CNC(=O)CSc1nnc(COc2ccc(Cl)cc2)n1CC was tested. Which Potency did it give?
A: inactive

Q: How did the Potency turn out when COc1ccc(C2CC(c3ccc(Cl)cc3Cl)Nc3nc(N)nn32)cc1OC (configuration not stated) was run?
A: inactive

Q: With N#CC(=C1SC=CS1)c1nc(-c2ccccc2)cs1 as the molecule, how does the Potency read?
A: 15.8 µM [single pt active] (active)

Q: Which Potency does the source give for O=S(=O)(Nc1ccccn1)c1ccc(Oc2ccccc2)cc1 here?
A: inactive

Q: Which Potency does the source give for O=C(O)CCCC(=O)Nc1ccccc1-n1ccnc1 here?
A: inactive

Q: How did the Potency turn out when Cc1ccc(SCc2cc(=O)[nH]c(N3CCCCC3)n2)cc1 was run?
A: inactive

Q: For Cc1nc(C)c(C(=O)Nc2cccc(C)c2C)o1, which Potency is on record?
A: 3.98 µM [single pt active] (active)

Q: Which Potency does the source give for Cc1cccc(CC(=O)Nc2c3c(nn2-c2cccc(Cl)c2)CS(=O)C3)c1 (configuration not stated) here?
A: inactive

Q: CN/C(=C\[N+](=O)[O-])NCCSCc1csc(CN(C)C)n1 was tested. Which Potency did it give?
A: inactive

Q: With Cc1ccc(NC(=O)C2CC(c3ccc(F)cc3)=NO2)cc1 (configuration not stated) as the molecule, how does the Potency read?
A: inactive

Q: For CCc1nnc(NC(=O)CSc2nnc(Cc3ccccc3)n2-c2ccc(OC)cc2)s1, which Potency is on record?
A: inactive

Q: For Cn1c(=O)oc2cc(S(=O)(=O)N3CCC(C(=O)Nc4ccc(OC(F)(F)F)cc4)CC3)ccc21, which Potency is on record?
A: inactive

Q: Cc1ccc(C2CC(c3cccc(Br)c3)n3nc(N)nc3N2)cc1 (configuration not stated) was tested. Which Potency did it give?
A: inactive

Q: CCCC1C(c2ccccc2)C(C#N)(C#N)C2(C#N)CC1(N)NC2=O (configuration not stated) was tested. Which Potency did it give?
A: inactive

Q: With COc1cc2ccccc2cc1C(=O)Nc1ccc(S(=O)(=O)Nc2cc(C)on2)cc1 as the molecule, how does the Potency read?
A: inactive

Q: How did the Potency turn out when COc1ccc2oc(=O)c(C(=O)O)cc2c1 was run?
A: inactive

Q: For CCOC(=O)c1cnc2sccn2c1=O, which Potency is on record?
A: inactive

Q: For CCOc1ccccc1C(=O)NCCCn1ccnc1, which Potency is on record?
A: inactive

Q: How did the Potency turn out when Cc1ccc(-c2nc(CS(=O)CC(=O)NC3CCCC3)c(C)o2)cc1 (configuration not stated) was run?
A: 3.98 µM [single pt active] (active)

Q: For CCOC(=O)c1ccc(NC(=O)CS(=O)(=O)c2cn(CC)c3ccccc23)cc1, which Potency is on record?
A: inactive

Q: With CNC(=O)NCCN1CCCC1=O as the molecule, how does the Potency read?
A: inactive

Q: For CCOc1ccc(C(C)C)cc1S(=O)(=O)n1nc(C)cc1C, which Potency is on record?
A: inactive

Q: With CCOc1ccc(NC(=O)CCC(=O)n2nc(C)cc2C)cc1 as the molecule, how does the Potency read?
A: inactive

Q: Which Potency does the source give for CC1=C(C(=O)OCc2ccccc2)C(c2ccco2)n2ncnc2N1 (configuration not stated) here?
A: 3.98 µM [single pt active] (active)

Q: For CN1CCN(S(=O)(=O)c2ccc3[nH]cc(C(=O)O)c(=O)c3c2)CC1, which Potency is on record?
A: inactive

Q: With O=C(Nc1nc2ccc(S(=O)(=O)N3CCCC3)cc2s1)C1CCCO1 (configuration not stated) as the molecule, how does the Potency read?
A: inactive

Q: With O=C(CSc1nc2cc3c(cc2c(=O)n1CCC1=CCCCC1)OCO3)NCc1ccco1 as the molecule, how does the Potency read?
A: 12.6 µM (active)

Q: With COc1ccc2[nH]cc(CCNc3nc(-c4cccc(NS(C)(=O)=O)c4)nc4ccccc34)c2c1 as the molecule, how does the Potency read?
A: inactive

Q: CCOc1ccccc1C1CC(c2ccc(Cl)cc2)Nc2nc(N)nn21 (configuration not stated) was tested. Which Potency did it give?
A: inactive

Q: Which Potency does the source give for Cc1ccc(OCc2nc(C#N)c(N3CCCC3)o2)cc1 here?
A: inactive

Q: O=C(NCc1ccco1)c1nc(-c2ccccc2)n(-c2ccccc2)n1 was tested. Which Potency did it give?
A: inactive

Q: With CCOc1ccc(CCNC(=O)C2CCN(c3ccc(N4CCOCC4)nn3)CC2)cc1OCC as the molecule, how does the Potency read?
A: inactive

Q: For COc1ccc(Cc2nnc(NS(=O)(=O)Cc3ccccc3)s2)cc1, which Potency is on record?
A: inactive

Q: c1ccc(Nc2nc(-c3ccncc3)cs2)nc1 was tested. Which Potency did it give?
A: inactive

Q: O=C(Oc1cccnc1)c1cc2ccccc2oc1=O was tested. Which Potency did it give?
A: 12.6 µM (active)

Q: COc1cc(C[C@H](C)N)c(OC)cc1I was tested. Which Potency did it give?
A: inactive

Q: Fc1ccc2nc(Nc3nc4c(s3)CCCC4)sc2c1 was tested. Which Potency did it give?
A: inactive

Q: Cc1ccc(CNC(=O)CCCNC(=O)c2ccc(Cl)cc2)n1C was tested. Which Potency did it give?
A: inactive
